Assay results as given in PubChem BioAssay (EPA / NIEHS).
Inconclusive results are not listed. Some structures have more than one record in an assay (separate samples or runs), and their calls can disagree. Active and inactive are the calls of the source. The calls were made as follows, unless noted: active = hit-call score of the fitted dose curve at least 0.9, where 1 is the maximum; inactive = score below 0.9.

Tests used:
[1] = biological target: Oxysterols receptor LXR-beta (Homo sapiens) (UniProt P55055); test: ATG_LXRb_TRANS: Attagene TRANS-FACTORIAL HepG2 Assay for human Liver X Receptor beta (LXRb) (AID 2282981; active = hit-call score of the fitted dose curve at least 0.9, where 1 is the maximum); conditions: HepG2 Attagene TRANS GAL4-LXRb reporter, mRNA
Oxysterols receptor LXR-beta (Homo sapiens), sequence (P55055 whole entry, looked up, the tested form may be a part): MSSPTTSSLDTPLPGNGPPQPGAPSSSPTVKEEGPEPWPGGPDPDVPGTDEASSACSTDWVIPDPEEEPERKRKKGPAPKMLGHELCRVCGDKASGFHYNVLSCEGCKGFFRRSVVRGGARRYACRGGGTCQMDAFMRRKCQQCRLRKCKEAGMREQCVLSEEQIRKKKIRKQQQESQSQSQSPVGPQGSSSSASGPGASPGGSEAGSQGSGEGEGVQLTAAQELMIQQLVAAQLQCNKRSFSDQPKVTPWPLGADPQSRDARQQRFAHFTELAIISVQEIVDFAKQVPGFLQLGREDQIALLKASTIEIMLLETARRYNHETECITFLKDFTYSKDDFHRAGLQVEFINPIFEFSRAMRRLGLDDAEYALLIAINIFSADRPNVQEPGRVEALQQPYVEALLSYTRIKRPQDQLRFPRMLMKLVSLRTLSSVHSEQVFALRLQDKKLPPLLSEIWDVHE
Summary of the method: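 Measures induction of a Gal4-driven reporter transcript in HepG2 cells expressing an exogenous LXRb-Gal4 fusion. Cells are exposed to compound for 24 h before RNA isolation and RT-PCR with capillary electrophoresis detection.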

[2] = biological target: Nuclear receptor subfamily 4 group A member 2 (Homo sapiens) (UniProt P43354); test: ATG_NURR1_TRANS: Attagene TRANS-FACTORIAL HepG2 Assay for human Nuclear Receptor Related Protein 1 (NURR1) (AID 2282985; active = hit-call score of the fitted dose curve at least 0.9, where 1 is the maximum); conditions: HepG2 Attagene TRANS reporter, mRNA readout
Nuclear receptor subfamily 4 group A member 2 (Homo sapiens), sequence (P43354 whole entry, looked up, the tested form may be a part): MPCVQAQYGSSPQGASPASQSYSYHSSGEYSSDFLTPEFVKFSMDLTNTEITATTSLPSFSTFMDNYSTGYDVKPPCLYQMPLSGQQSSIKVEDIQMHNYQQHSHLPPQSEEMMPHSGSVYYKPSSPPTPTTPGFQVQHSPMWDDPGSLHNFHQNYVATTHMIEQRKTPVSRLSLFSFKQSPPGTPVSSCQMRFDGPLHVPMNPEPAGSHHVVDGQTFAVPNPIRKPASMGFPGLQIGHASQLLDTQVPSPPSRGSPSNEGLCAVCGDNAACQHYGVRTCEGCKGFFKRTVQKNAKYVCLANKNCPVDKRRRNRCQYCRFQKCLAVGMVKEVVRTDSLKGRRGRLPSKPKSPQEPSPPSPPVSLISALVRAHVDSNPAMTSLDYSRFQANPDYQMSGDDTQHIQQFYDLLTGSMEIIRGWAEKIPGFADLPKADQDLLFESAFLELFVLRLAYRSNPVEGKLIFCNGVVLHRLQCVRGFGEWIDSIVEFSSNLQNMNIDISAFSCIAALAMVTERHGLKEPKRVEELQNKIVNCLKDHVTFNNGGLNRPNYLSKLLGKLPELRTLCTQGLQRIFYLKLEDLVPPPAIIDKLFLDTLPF
Summary of the method: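 Chimeric NR-Gal4 fusion activity measured in HepG2 after 24 h treatment. Reporter transcripts detected by RT-PCR and capillary electrophoresis fluorescence; positive-direction curve fitting against DMSO.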

[3] = biological target: Transcriptional activator Myb (Homo sapiens) (UniProt P10242); test: ATG_Myb_CIS: Attagene CIS-FACTORIAL HepG2 Assay for human Myeloblastosis (Myb) Proto-Oncogene Transcription Factor (AID 2282986); conditions: HepG2 Attagene CIS-FACTORIAL Myb reporter transcription; actives raise or lower the signal
Transcriptional activator Myb (Homo sapiens), sequence (P10242 whole entry, looked up): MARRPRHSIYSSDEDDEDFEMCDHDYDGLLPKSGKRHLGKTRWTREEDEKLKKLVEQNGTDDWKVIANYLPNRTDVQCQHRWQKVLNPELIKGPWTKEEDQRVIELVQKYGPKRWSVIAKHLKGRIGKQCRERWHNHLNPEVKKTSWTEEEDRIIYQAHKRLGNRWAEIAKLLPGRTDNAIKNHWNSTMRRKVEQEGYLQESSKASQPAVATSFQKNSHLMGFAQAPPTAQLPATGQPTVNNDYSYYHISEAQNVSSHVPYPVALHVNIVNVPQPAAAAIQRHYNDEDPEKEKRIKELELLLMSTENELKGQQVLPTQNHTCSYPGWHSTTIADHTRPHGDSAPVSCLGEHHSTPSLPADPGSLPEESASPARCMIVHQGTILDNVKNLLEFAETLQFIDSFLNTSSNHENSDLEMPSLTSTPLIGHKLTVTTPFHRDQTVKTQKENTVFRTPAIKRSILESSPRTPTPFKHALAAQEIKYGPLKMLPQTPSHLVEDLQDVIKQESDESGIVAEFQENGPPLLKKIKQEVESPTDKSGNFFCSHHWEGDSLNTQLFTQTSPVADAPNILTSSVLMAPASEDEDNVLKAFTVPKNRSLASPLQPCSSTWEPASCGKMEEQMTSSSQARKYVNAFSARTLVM
Summary of the method: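 Transiently transfected HepG2 cells, treated 24 h. Reporter mRNA quantified by RT-PCR/capillary electrophoresis; bidirectional fit relative to DMSO.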

[4] = biological target: Nuclear respiratory factor 1 (Homo sapiens) (UniProt Q16656); test: ATG_NRF1_CIS: Attagene CIS-FACTORIAL HepG2 Assay for human Nuclear Respiratory Factor 1 (NRF1) Orphan Gene (AID 2282987); conditions: HepG2 NRF1 cis-element reporter, Attagene multiplex; actives raise or lower the signal
Nuclear respiratory factor 1 (Homo sapiens), sequence (Q16656 whole entry, looked up, the tested form may be a part): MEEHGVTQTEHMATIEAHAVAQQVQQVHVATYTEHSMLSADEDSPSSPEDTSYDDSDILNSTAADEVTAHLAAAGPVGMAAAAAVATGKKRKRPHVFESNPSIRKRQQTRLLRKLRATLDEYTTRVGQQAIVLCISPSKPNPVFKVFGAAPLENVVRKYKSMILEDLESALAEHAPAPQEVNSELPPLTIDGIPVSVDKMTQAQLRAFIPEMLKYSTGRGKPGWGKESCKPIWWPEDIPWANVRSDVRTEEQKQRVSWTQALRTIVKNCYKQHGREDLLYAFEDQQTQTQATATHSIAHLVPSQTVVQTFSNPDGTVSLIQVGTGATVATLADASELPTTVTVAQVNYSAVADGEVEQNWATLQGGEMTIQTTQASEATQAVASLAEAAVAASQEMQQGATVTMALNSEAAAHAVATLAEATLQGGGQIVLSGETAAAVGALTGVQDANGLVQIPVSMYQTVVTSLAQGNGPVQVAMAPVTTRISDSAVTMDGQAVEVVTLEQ
Summary of the method: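 Cells (HepG2, transient MRTU transfection) are exposed to compound for 24 h, then RNA isolated and reporter mRNA amplified and fluorescently labelled. Fragments are separated by capillary electrophoresis; signal change is fitted bidirectionally relative to DMSO.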

[5] = ATG_NFI_CIS: Attagene CIS-FACTORIAL HepG2 Assay for human Nuclear Factor I (NFI) (AID 2282989); conditions: HepG2 cis-regulatory reporter, NFI response element transcription; actives raise or lower the signal
Summary of the method: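 Transfected HepG2 liver cells, exposed 24 h, supplied total RNA for oligo(dT) reverse transcription and reporter-specific PCR. Labelled, HpaI-cut fragments were sized by capillary electrophoresis; DMSO set the baseline for bidirectional fitting.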

[6] = biological target: Myc proto-oncogene protein (Homo sapiens) (UniProt P01106); test: ATG_Myc_CIS: Attagene CIS-FACTORIAL HepG2 Assay for human Myelocytomatosis (Myc) Proto-Oncogene Transcription Factor (AID 2282990); conditions: HepG2, Attagene cis-reporter transcription factor activity; actives raise or lower the signal
Myc proto-oncogene protein (Homo sapiens), sequence (P01106 whole entry, looked up): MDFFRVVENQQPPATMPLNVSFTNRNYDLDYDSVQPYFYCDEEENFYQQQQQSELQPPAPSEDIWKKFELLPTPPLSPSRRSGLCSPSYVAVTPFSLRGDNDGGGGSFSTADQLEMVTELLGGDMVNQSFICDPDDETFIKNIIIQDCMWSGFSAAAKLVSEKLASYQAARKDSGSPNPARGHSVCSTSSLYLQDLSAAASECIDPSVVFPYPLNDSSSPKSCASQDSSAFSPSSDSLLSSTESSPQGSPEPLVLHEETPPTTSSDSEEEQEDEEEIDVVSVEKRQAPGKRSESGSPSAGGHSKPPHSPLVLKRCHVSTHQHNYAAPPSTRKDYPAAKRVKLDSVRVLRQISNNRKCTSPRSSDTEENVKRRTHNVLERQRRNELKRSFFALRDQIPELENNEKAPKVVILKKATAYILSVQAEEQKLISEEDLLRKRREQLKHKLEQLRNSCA
Summary of the method: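 HepG2 cells transiently transfected with multiple cis-promoter-driven reporter transcription units, so endogenous TF activity is read. After 24 h compound exposure, reporter mRNA was quantified by RT-PCR, 6-FAM labelling, HpaI digestion and capillary electrophoresis; bidirectional fit versus DMSO.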

[7] = ATG_NRF2_ARE_CIS: Attagene CIS-FACTORIAL HepG2 Assay for human Nuclear Factor Erythroid 2 Related Factor 2 (NFR2) response to Antioxidant Response Elements (ARE) (AID 2282992); conditions: HepG2 Attagene ARE/NRF2 reporter, transcription factor activity; actives raise or lower the signal;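 as to AC50: reporter mRNA level measured by RT-PCR and capillary electrophoresis fluorescence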
Summary of the method: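 Fluorescence intensity of reporter-specific cDNA fragments, separated by capillary electrophoresis, reflects mRNA induction in transfected HepG2 cells at 24 h. Activity is fitted bidirectionally, DMSO serving as baseline.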

[8] = ATG_Oct_MLP_CIS: Attagene CIS-FACTORIAL HepG2 Assay for human Octamer-Binding Transcription Factor (Oct) (AID 2282993); conditions: HepG2 Attagene cis-factorial Oct reporter, mRNA; actives raise or lower the signal
Summary of the method: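 Using HepG2 cells bearing transfected cis-reporter constructs, mRNA induction was read after 24 h by fluorescent RT-PCR and capillary electrophoresis, with DMSO defining baseline for gain- or loss-of-signal fits.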

[9] = biological target: Cellular tumor antigen p53 (Homo sapiens) (UniProt P04637); test: ATG_p53_CIS: Attagene CIS-FACTORIAL HepG2 Assay for human p53 Transcription Factor (AID 2282994); conditions: HepG2 p53 cis-element reporter, Attagene mRNA; actives raise or lower the signal
Cellular tumor antigen p53 (Homo sapiens), sequence (P04637 whole entry, looked up): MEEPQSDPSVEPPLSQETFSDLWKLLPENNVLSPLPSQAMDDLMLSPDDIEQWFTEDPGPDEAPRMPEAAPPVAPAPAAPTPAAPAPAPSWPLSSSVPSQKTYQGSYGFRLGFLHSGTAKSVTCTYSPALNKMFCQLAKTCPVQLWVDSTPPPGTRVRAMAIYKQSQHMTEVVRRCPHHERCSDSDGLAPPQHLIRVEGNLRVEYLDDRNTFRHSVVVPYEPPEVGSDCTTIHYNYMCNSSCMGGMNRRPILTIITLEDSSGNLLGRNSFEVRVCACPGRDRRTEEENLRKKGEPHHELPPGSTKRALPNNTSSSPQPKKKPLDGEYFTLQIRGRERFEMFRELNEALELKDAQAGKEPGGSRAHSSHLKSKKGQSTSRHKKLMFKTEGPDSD
Summary of the method: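 Transiently transfected HepG2 (multiple cis reporter transcription units); exposure 24 h; reporter RNA via RT-PCR, 6-FAM extension, 2 h HpaI digest at 37 C, CE detection; DMSO baseline.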

[10] = biological target: Hepatocyte nuclear factor 4-alpha (Homo sapiens) (UniProt P41235); test: ATG_HNF4a_TRANS: Attagene TRANS-FACTORIAL HepG2 Assay for human Hepatocyte Nuclear Factor 4 alpha (HNF4a) (AID 2282982; active = hit-call score of the fitted dose curve at least 0.9, where 1 is the maximum); conditions: HepG2 HNF4a transactivation reporter, mRNA readout
Hepatocyte nuclear factor 4-alpha (Homo sapiens), sequence (P41235 whole entry, looked up, the tested form may be a part): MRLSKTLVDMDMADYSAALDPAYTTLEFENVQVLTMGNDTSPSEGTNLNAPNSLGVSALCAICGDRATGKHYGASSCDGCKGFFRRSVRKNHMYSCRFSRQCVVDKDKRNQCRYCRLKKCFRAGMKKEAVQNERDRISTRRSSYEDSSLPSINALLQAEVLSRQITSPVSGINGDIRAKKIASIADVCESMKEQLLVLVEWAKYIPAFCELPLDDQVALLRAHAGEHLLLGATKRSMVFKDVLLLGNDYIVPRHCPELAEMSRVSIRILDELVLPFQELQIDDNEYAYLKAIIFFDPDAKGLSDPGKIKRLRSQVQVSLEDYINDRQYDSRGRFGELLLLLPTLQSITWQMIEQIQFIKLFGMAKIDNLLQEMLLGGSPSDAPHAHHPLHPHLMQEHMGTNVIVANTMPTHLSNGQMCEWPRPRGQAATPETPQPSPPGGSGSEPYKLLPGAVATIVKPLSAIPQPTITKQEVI
Summary of the method: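 In this trans-factorial format, a chimeric HNF4a-GAL4 fusion drives a GAL4-UAS reporter in transfected HepG2 liver cells. After 24 h treatment, reporter mRNA induction is measured by RT-PCR with capillary electrophoresis, relative to DMSO.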

[11] = ATG_M_06_TRANS: Attagene TRANS-FACTORIAL HepG2 Assay for M06 Transcription Factor (Internal Marker) (AID 2282983; active = hit-call score of the fitted dose curve at least 0.9, where 1 is the maximum); conditions: HepG2 Attagene TRANS M06 internal marker reporter
Summary of the method: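 In this multiplexed HepG2 system, compounds are incubated 24 h with cells carrying GAL4-UAS reporter units. Reporter RNA is amplified and resolved by capillary electrophoresis, and induction is scored against DMSO.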

[12] = ATG_M_32_TRANS: Attagene TRANS-FACTORIAL HepG2 Assay for M32 Transcription Factor (Internal Marker) (AID 2282984; active = hit-call score of the fitted dose curve at least 0.9, where 1 is the maximum;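 also: transcript level of a background control reporter unit measured by RT-PCR and capillary electrophoresis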); conditions: HepG2 Attagene TRANS M32 internal marker reporter
Summary of the method: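 After 24 h dosing of transfected HepG2 cells, total RNA was reverse-transcribed, reporter sequences PCR-amplified, 6-FAM labelled by primer extension and HpaI-digested before capillary electrophoresis. Signal increase over DMSO was fitted.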

[13] = ATG_NF_kB_CIS: Attagene CIS-FACTORIAL HepG2 Assay for human Nuclear Factor Kappa B (NF-kB) (AID 2282991); conditions: HepG2 Attagene cis-factorial NF-kB reporter mRNA; actives raise or lower the signal
Summary of the method: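 Measures mRNA induction of an NF-kB-responsive cis-element reporter in HepG2 cells transfected with multiple reporter units, sampled 24 h post-dosing; quantified by fluorescence after RT-PCR and capillary electrophoresis, fitted for activation or inhibition against DMSO.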

[14] = BSK_3C_TissueFactor: BioMAP Diversity Plus: 3C Assay for Tissue Factor Biomarker Activity (AID 2282997); conditions: BioMAP 3C HUVEC, tissue factor biomarker readout; actives raise or lower the signal
Summary of the method: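 Readout: Tissue Factor ELISA. Cells: human primary umbilical vein endothelium. Time: 24 h after dosing. Analysis: bidirectional fit, DMSO baseline.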

[15] = BSK_3C_uPAR: BioMAP Diversity Plus: 3C Assay for Urokinase-type plasminogen activator receptor (uPAR) Biomarker Activity (AID 2282998); conditions: BioMAP 3C HUVEC, uPAR biomarker ELISA; actives raise or lower the signal
Summary of the method: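 In this endothelial cell-based assay, human umbilical vein primary cells were treated with chemicals and harvested at 24 h. uPAR was quantified using ELISA, with gains or losses fitted relative to DMSO controls.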

[16] = BSK_3C_VCAM1: BioMAP Diversity Plus: 3C Assay for Vascular cell adhesion molecule 1 (VCAM1) Biomarker Activity (AID 2282999); conditions: BioMAP 3C HUVEC, VCAM1 ELISA, cytokine-stimulated; actives raise or lower the signal
Summary of the method: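 Vascular primary endothelium (human umbilical vein) was exposed to chemicals and assayed 24 h later. VCAM-1 levels came from ELISA, with DMSO serving as baseline for bidirectional fitting.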

Measured: AC50

CC1=CCC(C(C)C)=CC1
inactive: [1] | [2] | [3] | [4] | [5] | [6] | [7] | [8] | [9]

CCOC(=O)CCCCCCCCC(=O)OCC
not listed: [4]
inactive: all other assays above

CCCCCCCCCCCCOCCOS(=O)(=O)O
not listed: [3] | [10] | [13] | [14] | [15] | [16]
inactive: all other assays above

CCCCCc1cccc(=O)o1
inactive: [1] | [12] | [3] | [5] | [6] | [13] | [8] | [9]
active: [7] 41.5 µM

CC(=O)Nc1cc(S(=O)(=O)O)cc2cc(S(=O)(=O)O)c(N=Nc3ccccc3)c(O)c12
not listed: [2] | [8] | [10] | [14] | [15] | [16]
inactive: all other assays above

COc1cc(OC)c2ccc(=O)oc2c1
not listed: [1] | [9] | [14] | [15] | [16]
inactive: all other assays above

O=[N+]([O-])c1cc(N(CCO)CCO)ccc1NCCO
not listed: [1] | [2] | [14] | [15] | [16]
inactive: all other assays above

COc1ccc(C(C)=O)cc1
inactive: [1] | [2] | [3] | [4] | [5] | [6] | [7] | [8] | [9]

C1CCCNCC1
not listed: [9] | [12] | [13] | [14] | [15] | [16]
inactive: all other assays above

CC(=O)CCC=C(C)CCC=C(C)C
active: [7] 53 µM | [16] 30.9 µM
not listed: [1] | [3]
inactive: all other assays above

CC(=O)Oc1c(C)c(C)c2c(c1C)CC[C@@](C)(CCC[C@H](C)CCC[C@H](C)CCCC(C)C)O2
not listed: [4] | [11] | [13] | [14] | [15] | [16]
inactive: all other assays above

CCNC(=S)NCC
not listed: [4] | [10] | [14] | [15] | [16]
inactive: all other assays above

OCC=Cc1ccccc1
inactive: [1] | [10] | [2] | [3] | [4] | [5] | [6] | [8]
active: [7] 65.9 µM

C[N+](C)(C)CCO
active: [7] 101 µM
inactive: [1] | [10] | [3] | [4] | [5] | [6]

CC(=O)OC(C)(C)C
not listed: [5] | [11] | [14] | [15] | [16]
inactive: all other assays above

CCCCCC1C(=O)CCC1CC(=O)OC (stereo not drawn)
not listed: [10] | [12] | [13] | [14] | [15] | [16]
inactive: all other assays above

OCC(F)(OC(F)(F)C(F)(OC(F)(F)C(F)(F)C(F)(F)F)C(F)(F)F)C(F)(F)F (stereo not drawn)
active: [16] 3.72 µM
inactive: [14] | [15] | [16]

CC(=O)OC/C=C(C)/C=C/C=C(C)/C=C/C1=C(C)CCCC1(C)C
active: [4] 167 µM | [13] 39.8 µM | [7] 3.64 µM | [9] 146 µM
inactive: [10] | [12] | [2] | [3] | [6] | [8]

[Na+]
inactive: [2] | [3] | [4] | [5] | [6] | [7] | [8] | [9]

CCCCCCCCCCO[C@@H]1O[C@H](CO)[C@@H](O)[C@H](O)[C@H]1O
active: [7] 100 µM
inactive: [2] | [3] | [4] | [5] | [6] | [8]

CCCO
inactive: [11] | [12] | [2] | [3] | [4] | [6] | [13] | [7] | [9]

CC(O)CNCC(C)O (stereo not drawn)
inactive: [10] | [11] | [12] | [4] | [5] | [6] | [7] | [8] | [9]

O=C(O)C(F)(F)OC(F)(F)C(F)(F)OC(F)(F)C(F)(F)C(F)(F)C(F)(F)F
inactive: [14] | [15] | [16]
active: [15] 38.7 µM

CCOC(=O)COC(=O)c1ccccc1C(=O)OCC
inactive: [10] | [11] | [3] | [4] | [5] | [6] | [7] | [8] | [9]

CCO[Si](CC)(OCC)OCC
active: [7] 19.8 µM
not listed: [1] | [12] | [13] | [14] | [15] | [16]
inactive: all other assays above

CC(=O)CC(C)(C)C1CCCCC1
inactive: [10] | [12] | [3] | [4] | [5] | [6] | [13] | [7] | [9]

CCC(C)C1CCCCC1=O (stereo not drawn)
not listed: [1] | [10] | [13] | [14] | [15] | [16]
inactive: all other assays above

Cc1ccncc1
inactive: [11] | [3] | [4] | [5] | [6] | [7] | [8] | [9]
